# Inconclusive results are not listed. Active and inactive are the calls of the source. How the source made its calls: active means hit-call score of the fitted dose curve at least 0.9, where 1 is the maximum; inconclusive means response in the unintended direction; inactive means score below 0.9.
# Columns and labels:
# [1] = target: Estrogen receptor (Homo sapiens) (UniProt P03372); assay: OT_ER_ERaERa_0480: Odyssey Thera (OT) 8-hour HEK293T Protein-Complementation Assay for Estrogen Receptor-alpha/-alpha Homodimer (AID 2283351);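 further: rise in fluorescence from reassembled reporter fragments on ERα LBD homodimer in nucleus or whole cell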
# Outline: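 HEK293T cells stably expressing the human ERα ligand-binding domain (aa 310-547) as a homodimer PCA were dosed with compound for 8 h. Gain of fluorescence intensity versus DMSO vehicle was read by laser scanning cytometry.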
# [2] = target: Androgen Receptor/SRC-1 Co-activator, AR (gene 367) (UniProt P10275); assay: OT_AR_ARSRC1_0960: Odyssey Thera (OT) 16-hour HEK293T Protein-Complementation Assay for Androgen Receptor/SRC-1 Co-activator (AID 2283353);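 further: actives raise the signal above DMSO so potency reflects increased AR and SRC-1 complex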
# Outline: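 HEK293T cells stably expressing AR and SRC-1 fused to split Venus YFP fragments via (Gly4Ser)2 linkers were dosed for 16 h. Nuclear/cytoplasmic fluorescence ratio at 488 nm, ≥400 cells per image, fitted for gain of signal versus DMSO.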
# [3] = target: Androgen Receptor/SRC-1 Co-activator, AR (gene 367) (UniProt P10275); assay: OT_AR_ARSRC1_0480: Odyssey Thera (OT) 8-hour HEK293T Protein-Complementation Assay for Androgen Receptor/SRC-1 Co-activator (AID 2283354);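 further: hits raise the complementation signal above DMSO so AC50 marks enhancers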
# Outline: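 HEK293T cells stably expressing AR and SRC-1 fused to Venus YFP fragments, imaged 8 h after dosing. Complementation fluorescence scored as nuclear/cytoplasmic ratio at 488 nm in at least 400 cells per image; gain fitted versus DMSO.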
# [4] = target: T1, Estrogen receptor (Homo sapiens) + Estrogen receptor beta (Homo sapiens) (UniProt P03372+Q92731); assay: OT_ER_ERaERb_1440: Odyssey Thera (OT) 24-hour HEK293T Protein-Complementation Assay for Estrogen Receptor-alpha/-beta Homodimer (AID 2283356);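 further: heteromer of ER alpha and ER beta binding domains; hits raise reporter fluorescence and both agonists and antagonists give an increase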
# Outline: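 24 h exposure; HEK293T PCA cells with ERα/ERβ LBD fragments; signal rise in nuclear or whole-cell fluorescence over vehicle.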
# [5] = target: T1, Estrogen receptor (Homo sapiens) + Estrogen receptor beta (Homo sapiens); assay: OT_ER_ERaERb_0480: Odyssey Thera (OT) 8-hour HEK293T Protein-Complementation Assay for Estrogen Receptor-alpha/-beta Heterodimer (AID 2283352)
# Outline: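 Human HEK293T cells were treated for 8 hours and receptor heterodimerisation was detected through reconstitution of a fluorescent reporter split between ER-alpha and ER-beta ligand-binding domains. Activity was analysed as gain of signal against DMSO.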
# [6] = target: Estrogen receptor beta (Homo sapiens) (UniProt Q92731); assay: OT_ER_ERbERb_0480: Odyssey Thera (OT) 8-hour HEK293T Protein-Complementation Assay for Estrogen Receptor-beta/-beta Homodimer (AID 2283357);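 further: active means signal gain over DMSO baseline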
# Outline: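 Fluorescence intensity, nuclear for agonists and nuclear plus cytoplasmic for antagonists, was quantified by laser scanning cytometry versus vehicle after 8 h treatment. The cells were HEK293T stably carrying ER beta LBD fragment-complementation partners.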
# [7] = target: Bile acid receptor (Homo sapiens) (UniProt Q96RI1); assay: NVS_NR_hFXR_Antagonist: NovaScreen (NVS) Nuclear Receptor Binding Assay for human Farnesoid X Receptor Antagonism (FXR) (AID 2283350)
# Outline: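 Cell-free TR-FRET ligand-binding read-out on human FXR (NR1H4) in antagonist mode, measured 1 h after dosing. Primary screen in duplicate at 25 uM, actives retested in concentration series; signal loss scored versus DMSO.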
# [8] = target: rat Mineralocorticoid Receptor (MR), Nr3c2 (gene 25672) (UniProt P22199); assay: NVS_NR_rMR: NovaScreen (NVS) Nuclear Receptor Binding Assay for rat Mineralocorticoid Receptor (MR) (AID 2283355)
# Outline: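 Cell-free radioligand binding to mineralocorticoid receptor from adrenalectomized rat brain supernatant, scintillation counting after 24 h. Primary screen in duplicate at 25 uM; actives retested in concentration series. Loss of specific binding versus DMSO.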
# PGR (gene 5241) = PGR (gene 5241) (UniProt P06401); assay: NVS_NR_hPR: NovaScreen (NVS) Nuclear Receptor Binding Assay for human Progestron Receptor (PR) (AID 2283360);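 further: active means loss of bound radioligand signal versus DMSO baseline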
# Outline: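 Radioligand competition binding on receptor extracted from T47D cells, read by scintillation counting 18 h after dosing. Loss of signal versus DMSO; primary screen in duplicate at 25 uM, actives followed in concentration series.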
# T1 sequence (P03372 whole entry, looked up, the tested form may be a part): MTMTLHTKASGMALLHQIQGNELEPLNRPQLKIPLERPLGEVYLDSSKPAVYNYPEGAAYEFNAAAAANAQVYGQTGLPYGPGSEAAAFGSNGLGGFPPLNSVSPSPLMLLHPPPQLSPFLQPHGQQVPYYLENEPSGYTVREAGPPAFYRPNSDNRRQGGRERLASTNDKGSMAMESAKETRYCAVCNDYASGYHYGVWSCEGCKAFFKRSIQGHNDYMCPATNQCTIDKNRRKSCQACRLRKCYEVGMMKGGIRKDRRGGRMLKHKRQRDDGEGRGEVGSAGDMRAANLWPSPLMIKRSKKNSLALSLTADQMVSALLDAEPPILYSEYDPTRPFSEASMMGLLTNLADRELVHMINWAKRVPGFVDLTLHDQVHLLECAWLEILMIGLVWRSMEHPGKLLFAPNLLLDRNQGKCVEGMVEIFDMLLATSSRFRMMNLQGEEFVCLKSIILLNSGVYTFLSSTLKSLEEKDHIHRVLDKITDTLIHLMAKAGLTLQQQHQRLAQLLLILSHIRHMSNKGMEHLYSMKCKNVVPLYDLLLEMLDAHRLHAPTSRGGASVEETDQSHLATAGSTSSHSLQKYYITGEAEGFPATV
# T1 sequence (Q92731 whole entry, looked up, the tested form may be a part): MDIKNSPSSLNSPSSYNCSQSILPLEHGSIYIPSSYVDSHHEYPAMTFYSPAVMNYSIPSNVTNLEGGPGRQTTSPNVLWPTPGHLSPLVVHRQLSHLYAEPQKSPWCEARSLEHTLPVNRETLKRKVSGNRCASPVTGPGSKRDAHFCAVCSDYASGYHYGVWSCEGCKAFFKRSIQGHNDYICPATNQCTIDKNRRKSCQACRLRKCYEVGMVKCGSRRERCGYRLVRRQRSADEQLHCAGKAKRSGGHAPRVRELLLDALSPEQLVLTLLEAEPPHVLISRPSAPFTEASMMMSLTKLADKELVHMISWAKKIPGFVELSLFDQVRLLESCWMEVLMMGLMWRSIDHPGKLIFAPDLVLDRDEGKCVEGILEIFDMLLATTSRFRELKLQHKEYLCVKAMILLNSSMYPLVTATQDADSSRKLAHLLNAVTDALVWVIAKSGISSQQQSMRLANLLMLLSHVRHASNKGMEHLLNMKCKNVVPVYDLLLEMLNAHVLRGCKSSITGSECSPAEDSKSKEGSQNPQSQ
# Sequence of Estrogen receptor (Homo sapiens) (P03372 whole entry, looked up, the tested form may be a part): as the sequence (P03372 whole entry, looked up, the tested form may be a part) above
# Sequence of Estrogen receptor beta (Homo sapiens) (Q92731 whole entry, looked up, the tested form may be a part): as the sequence (Q92731 whole entry, looked up, the tested form may be a part) above
# Sequence of Androgen Receptor/SRC-1 Co-activator, AR (gene 367) (P10275 whole entry, looked up, the tested form may be a part): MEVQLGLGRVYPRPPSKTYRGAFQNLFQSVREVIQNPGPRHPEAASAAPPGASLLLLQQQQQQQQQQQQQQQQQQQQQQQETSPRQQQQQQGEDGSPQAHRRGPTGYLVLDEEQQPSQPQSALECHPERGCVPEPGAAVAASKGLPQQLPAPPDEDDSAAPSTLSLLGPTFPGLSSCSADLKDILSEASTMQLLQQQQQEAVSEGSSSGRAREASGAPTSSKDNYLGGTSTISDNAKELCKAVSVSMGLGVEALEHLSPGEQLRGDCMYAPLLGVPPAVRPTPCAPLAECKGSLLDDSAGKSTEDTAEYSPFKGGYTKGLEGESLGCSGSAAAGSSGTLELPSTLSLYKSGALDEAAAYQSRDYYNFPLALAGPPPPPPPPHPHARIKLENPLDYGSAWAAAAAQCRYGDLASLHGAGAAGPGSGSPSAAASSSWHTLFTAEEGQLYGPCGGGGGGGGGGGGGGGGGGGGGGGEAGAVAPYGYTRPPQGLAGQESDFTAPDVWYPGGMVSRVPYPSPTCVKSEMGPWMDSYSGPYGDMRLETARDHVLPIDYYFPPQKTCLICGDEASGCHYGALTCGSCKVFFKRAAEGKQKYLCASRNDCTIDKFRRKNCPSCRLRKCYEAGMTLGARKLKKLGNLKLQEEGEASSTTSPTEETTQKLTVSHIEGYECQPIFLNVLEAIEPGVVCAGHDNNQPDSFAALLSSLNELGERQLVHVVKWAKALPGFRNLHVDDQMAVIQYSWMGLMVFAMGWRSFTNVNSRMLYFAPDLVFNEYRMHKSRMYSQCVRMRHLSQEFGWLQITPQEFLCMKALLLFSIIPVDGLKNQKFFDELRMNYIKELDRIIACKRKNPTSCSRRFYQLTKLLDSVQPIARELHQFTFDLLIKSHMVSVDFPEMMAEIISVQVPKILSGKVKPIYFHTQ
# Sequence of Bile acid receptor (Homo sapiens) (Q96RI1 whole entry, looked up): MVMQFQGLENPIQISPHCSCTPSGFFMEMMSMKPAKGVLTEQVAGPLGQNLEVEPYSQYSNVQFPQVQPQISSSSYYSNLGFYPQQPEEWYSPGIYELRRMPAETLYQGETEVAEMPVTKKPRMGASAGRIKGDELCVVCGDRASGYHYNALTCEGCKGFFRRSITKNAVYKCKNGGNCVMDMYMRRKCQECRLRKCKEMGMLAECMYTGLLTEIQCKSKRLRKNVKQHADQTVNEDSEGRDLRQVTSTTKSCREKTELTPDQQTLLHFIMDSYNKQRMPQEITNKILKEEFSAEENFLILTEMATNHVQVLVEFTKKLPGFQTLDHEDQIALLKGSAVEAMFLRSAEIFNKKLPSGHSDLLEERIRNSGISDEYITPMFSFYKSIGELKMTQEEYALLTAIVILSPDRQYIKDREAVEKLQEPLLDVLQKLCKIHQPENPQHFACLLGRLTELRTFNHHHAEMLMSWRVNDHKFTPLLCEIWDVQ
# Sequence of rat Mineralocorticoid Receptor (MR), Nr3c2 (gene 25672) (P22199 whole entry, looked up): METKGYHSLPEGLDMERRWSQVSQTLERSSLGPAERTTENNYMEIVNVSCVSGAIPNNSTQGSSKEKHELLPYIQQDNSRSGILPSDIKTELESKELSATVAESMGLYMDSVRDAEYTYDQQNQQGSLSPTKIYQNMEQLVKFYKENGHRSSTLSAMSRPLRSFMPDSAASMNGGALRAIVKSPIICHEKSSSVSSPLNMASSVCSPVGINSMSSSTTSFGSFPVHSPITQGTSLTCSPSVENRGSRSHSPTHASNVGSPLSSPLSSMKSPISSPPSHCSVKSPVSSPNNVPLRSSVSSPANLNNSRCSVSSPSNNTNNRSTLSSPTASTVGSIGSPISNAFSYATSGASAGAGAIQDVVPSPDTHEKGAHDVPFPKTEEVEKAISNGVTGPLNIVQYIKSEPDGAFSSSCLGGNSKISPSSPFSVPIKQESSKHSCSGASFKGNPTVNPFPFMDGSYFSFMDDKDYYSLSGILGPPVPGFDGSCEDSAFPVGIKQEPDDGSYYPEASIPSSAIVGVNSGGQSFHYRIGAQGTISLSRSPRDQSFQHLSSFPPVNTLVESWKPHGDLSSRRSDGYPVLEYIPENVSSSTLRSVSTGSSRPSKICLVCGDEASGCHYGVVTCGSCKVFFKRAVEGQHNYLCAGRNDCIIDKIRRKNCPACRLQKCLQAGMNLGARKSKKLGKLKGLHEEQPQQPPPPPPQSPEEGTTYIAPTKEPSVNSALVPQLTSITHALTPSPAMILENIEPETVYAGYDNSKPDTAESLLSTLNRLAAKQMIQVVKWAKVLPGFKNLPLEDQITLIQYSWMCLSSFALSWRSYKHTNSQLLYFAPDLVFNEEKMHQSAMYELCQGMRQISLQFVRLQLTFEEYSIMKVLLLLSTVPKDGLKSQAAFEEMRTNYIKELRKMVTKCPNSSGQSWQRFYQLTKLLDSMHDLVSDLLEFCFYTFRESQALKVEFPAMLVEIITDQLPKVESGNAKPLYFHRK
# Sequence of PGR (gene 5241) (P06401 whole entry, looked up): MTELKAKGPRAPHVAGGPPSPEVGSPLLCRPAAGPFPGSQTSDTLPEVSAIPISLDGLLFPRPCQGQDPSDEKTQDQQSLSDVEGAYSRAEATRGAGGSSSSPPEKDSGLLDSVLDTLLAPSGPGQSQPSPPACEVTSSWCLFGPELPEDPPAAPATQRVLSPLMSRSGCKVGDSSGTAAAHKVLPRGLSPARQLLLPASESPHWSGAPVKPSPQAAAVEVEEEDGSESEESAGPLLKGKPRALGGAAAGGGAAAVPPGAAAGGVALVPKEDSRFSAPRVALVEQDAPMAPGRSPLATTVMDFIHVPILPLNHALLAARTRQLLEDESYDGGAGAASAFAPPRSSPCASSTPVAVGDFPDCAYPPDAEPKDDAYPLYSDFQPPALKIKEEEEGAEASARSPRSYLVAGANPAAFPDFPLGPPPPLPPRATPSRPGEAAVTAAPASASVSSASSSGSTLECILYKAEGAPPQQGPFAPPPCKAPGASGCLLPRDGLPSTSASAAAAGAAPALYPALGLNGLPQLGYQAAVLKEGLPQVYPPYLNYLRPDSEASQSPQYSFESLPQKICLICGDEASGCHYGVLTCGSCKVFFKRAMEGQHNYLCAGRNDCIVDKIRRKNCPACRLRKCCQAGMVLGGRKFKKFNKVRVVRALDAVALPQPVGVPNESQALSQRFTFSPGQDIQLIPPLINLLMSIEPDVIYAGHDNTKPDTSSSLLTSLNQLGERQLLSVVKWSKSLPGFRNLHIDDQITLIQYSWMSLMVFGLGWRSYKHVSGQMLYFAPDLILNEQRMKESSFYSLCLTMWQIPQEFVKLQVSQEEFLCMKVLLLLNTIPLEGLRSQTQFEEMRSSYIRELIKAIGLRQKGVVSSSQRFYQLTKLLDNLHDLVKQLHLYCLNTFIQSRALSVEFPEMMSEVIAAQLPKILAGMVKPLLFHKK
smiles,measurement,setting,value
CCOC(=O)COc1ccc2c(c1)CC(NCC(O)c1cccc(Cl)c1)CC2 (configuration not stated),outcome,[1],inactive
CC(C)=CCCC(C)CCO (configuration not stated),outcome,[1],inactive
same,outcome,[2],inactive
same,outcome,[3],inactive
same,outcome,[4],inactive
Cn1cnc([N+](=O)[O-])c1Sc1ncnc2nc[nH]c12,outcome,[1],inactive
same,outcome,[5],inactive
same,outcome,[4],inactive
C=CC(=C)CCC=C(C)C,outcome,[1],inactive
same,outcome,[5],inactive
same,outcome,[4],inactive
CC(C)CCO,outcome,[1],inactive
same,outcome,[5],inactive
same,outcome,[4],inactive
same,outcome,[6],inactive
COC(=O)c1c(Cl)c(Cl)c(C(=O)OC)c(Cl)c1Cl,outcome,[7],inactive
same,outcome,[1],inactive
same,outcome,[5],inactive
same,AC50,[4],50 µM (active)
CCCCCCCCO,outcome,[1],inactive
same,outcome,[5],inactive
same,outcome,[4],inactive
same,outcome,[6],inactive
O=P(OC(CCl)CCl)(OC(CCl)CCl)OC(CCl)CCl,outcome,[1],inactive
same,outcome,[5],inactive
same,outcome,[8],inactive
same,outcome,[4],inactive
same,AC50,PGR (gene 5241),5.78 µM (active)
CC(C)=CCC/C(C)=C\CO,outcome,[7],inactive
CNS(=O)(=O)c1cc(C(=O)N2CCC(CCN3C4CCC3CC(n3c(C)nc5ccccc53)C4)(c3cccc(F)c3)CC2)c(Cl)cc1F (configuration not stated),AC50,[7],8.21 µM (active)
same,AC50,[2],31.9 µM (active)
same,AC50,[3],32 µM (active)
same,outcome,[6],inactive
Cc1ccc(N)cc1O,outcome,[1],inactive
same,outcome,[5],inactive
same,outcome,[2],inactive
same,outcome,[4],inactive
